# Assay results taken from PubChem BioAssay.
# “And” between values parts separate entries of the source, which are not always exact repeats. Identical values can stand only once. Inconclusive results are not listed. The source made the active and inactive calls. Unless noted, the rule behind the calls is not given here.
# How the values were obtained:
# [1] = system: Aerobactin synthetase IucA (Klebsiella pneumoniae); test: IucA aerobactin synthetase inhibitors, biochemical, Tocris library, absorbance (AID 1345561); details: purified IucA enzyme assay, absorbance (OD) read-out; stronger effect = lower value;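 tested at 8 µM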;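 note: 100% = enzyme without compound and 0% = no enzyme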
# [2] = growth inhibition of DIPG glioma cells, dose response, cell-based, SU-DIPG-XVII, MIPE5.0, CellTiter-Glo, qHTS (AID 1347060; cut-off not given, nearly all actives have AC50 up to about 26 µM); details: SU-DIPG-XVII viability, CellTiter-Glo ATP luminescence
# [3] = growth inhibition of DIPG glioma cells, dose response, cell-based, JHH-DIPG-1, MIPE4.0, CellTiter-Glo, qHTS (AID 1347062; cut-off not given, nearly all actives have AC50 up to about 27 µM); details: JHH-DIPG-1 viability, CellTiter-Glo ATP luminescence
# [4] = growth inhibition of DIPG glioma cells, dose response, cell-based, SU-DIPG-IV, MIPE4.0, CellTiter-Glo, qHTS (AID 1347063; cut-off not given, nearly all actives have AC50 up to about 30 µM;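 note: compound exposure lasted 48 hours before the viability readout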); details: SU-DIPG-IV viability, CellTiter-Glo ATP luminescence
# [5] = growth inhibition of DIPG glioma cells, dose response, cell-based, SU-DIPG-XIII, MIPE5.0, CellTiter-Glo, qHTS (AID 1347064; cut-off not given, nearly all actives have AC50 up to about 23 µM); details: SU-DIPG-XIII viability, CellTiter-Glo ATP luminescence
# [6] = viability loss in pontine glioma line – cell-based, SU-DIPG-XXV, MIPE5.0, CellTiter-Glo, qHTS, dose response (AID 1347065; cut-off not given, nearly all actives have AC50 up to about 26 µM;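 note: cells exposed to compound for 48 hours before ATP readout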); details: CellTiter-Glo ATP luminescence
# [7] = SU-DIPG-VI glioma cell viability, MIPE4.0 library, CellTiter-Glo luminescence, qHTS (AID 1347066; cut-off not given, nearly all actives have AC50 up to about 30 µM;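 note: cells exposed to compound for 48 hours before readout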); details: CellTiter-Glo ATP luminescence
# [8] = SU-DIPG-XXV glioma cell viability, MIPE5.0 library, qHTS (AID 1347068; cut-off not given, nearly all actives have IC50 up to about 30 µM)
# [9] = sensitizers of A549 cells to miR-34 induction, primary screen, imaging, A549 dox-inducible miR-34, nuclei and caspase counts (AID 1347080;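 active = compounds whose cell count with miR-34 switched on is under 0.7 times the count with it off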); details: A549 miR-34 inducible, Hoechst nuclei count, 48 h
# [10] = modifiers of HSF1 nuclear foci, imaging, Selleck Cancer Library (AID 1347162; in the data active = plate-normalised HSF1 focus index below about 0.46); details: human cells, at 10 µM; SSMD: measured here: HSF1 foci SSMD mean; cell count: measured here: cell number; plate-normalised HSF1 focus index: stronger effect = lower value
# [11] = viability rescue of complex I mutant cybrids, primary screen, cell-based, galactose medium, ATP luminescence (AID 1645843;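 active = z-score of at least 1.8 in each of two replicates, scored against plate mean and spread of sample wells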;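 note: positive z means more ATP and so rescue of galactose-driven cybrid death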); details: complex I mutant cybrid cells, 72 h, stronger effect = higher value
# [12] = JHH-DIPG-1 glioma cell viability, MIPE5.0 library, CellTiter-Glo luminescence, qHTS (AID 1347067; cut-off not given, nearly all actives have AC50 up to about 26 µM;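 note: cells exposed to compound for 48 hours before readout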); details: JHH-DIPG-1 glioma viability, CellTiter-Glo ATP luminescence
# [13] = phospholipid biosynthesis inhibitors in animal cells, primary screen, cell-based, LOPAC library, screen 4 (AID 1347384); details: phospholipid biosynthesis inhibition screen, at 10 µM
# [14] = system: Aerobactin synthetase IucA (Klebsiella pneumoniae, hypervirulent); test: IucA enzyme inhibition, biochemical, LOPAC library, absorbance readout (AID 1346212); details: IucA enzyme assay, absorbance (OD) readout; stronger effect = lower value;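 tested at 8 µM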;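 note: 100% = no compound wells and 0% = no enzyme wells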
# [15] = survival rescue of mitochondrial mutant cells in low glucose, primary screen, MELAS cybrids, Rieske KO mouse fibroblasts, CellTiter-Glo (AID 1508586;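 active = mean z-score across replicates of 1.96 or higher in either the MELAS or the Rieske mutant cell line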;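 note: z relative to plate mean and SD of compound and empty wells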)
# [16] = circadian clock period modulators, cell-based, LOPAC library, luminescence reporter (AID 2774); details: circadian reporter cells, at 7 µM, actives lie on both sides;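 note: values are relative to mean of DMSO wells on each plate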
# [17] = system: Hepatitis C virus NS3 helicase; test: HCV NS3 helicase inhibitors, primary screen, biochemical, fluorescence polarization, LOPAC1280 library (AID 687035; in the data active = inhibition above about 37%); details: Purified HCV NS3 helicase, Cy5-dT15 ssDNA binding fluorescence polarization; stronger effect = higher value; concentration not given here
# [18] = Cy5 fluorescence quenching or enhancement artefacts, artefact control for HCV NS3 helicase inhibitor project, biochemical, LOPAC1280 (AID 687037); details: Cy5-DNA-NS3h complex fluorescence interference counterscreen
# [19] = molecular target: ATP-dependent translocase ABCB1 (Homo sapiens) (UniProt P08183); test: MDR1 (ABCB1) efflux transporter inhibition, cell-based (AID 377; in the data active = fluorescence slope change above about 50%); details: MDR1-expressing cells, fluorescent substrate accumulation slope; stronger effect = higher value; concentration not given here
# [20] = hESC survival regulators, cell-based (AID 493140); details: human embryonic stem cell survival screen; stronger effect = higher value;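 note: cells exposed to compounds for four days before counting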
# [21] = liver-stage malaria parasite growth inhibition, primary screen, cell-based, HepG2, luciferase luminescence, HepG2 viability (AID 624349; in the data active = parasite load remaining mostly below about 12%, no sharp cut-off; inactive = mostly above about 10%;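 note: 100% = mean of DMSO negative control wells on the same plate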); details: P. berghei liver stage in HepG2, luciferase luminescence, concentration not given here; parasite load remaining: stronger effect = lower value; viability: measured here: HepG2 viability without parasites
# [22] = stronger effect = lower value, cell number ratio, induced over uninduced
# [23] = measured here: relative caspase fold change +Dox/-Dox
# [24] = measured here: total cells with miR-34 induction, stronger effect = lower value
# [25] = measured here: total cells without miR-34 induction
# [26] = MELAS cybrid survival, CellTiter-Glo 48 h, stronger effect = higher value
# [27] = Rieske KO mouse fibroblast survival, CellTiter-Glo 72 h
# Sequence of ATP-dependent translocase ABCB1 (Homo sapiens) (P08183 whole entry, looked up): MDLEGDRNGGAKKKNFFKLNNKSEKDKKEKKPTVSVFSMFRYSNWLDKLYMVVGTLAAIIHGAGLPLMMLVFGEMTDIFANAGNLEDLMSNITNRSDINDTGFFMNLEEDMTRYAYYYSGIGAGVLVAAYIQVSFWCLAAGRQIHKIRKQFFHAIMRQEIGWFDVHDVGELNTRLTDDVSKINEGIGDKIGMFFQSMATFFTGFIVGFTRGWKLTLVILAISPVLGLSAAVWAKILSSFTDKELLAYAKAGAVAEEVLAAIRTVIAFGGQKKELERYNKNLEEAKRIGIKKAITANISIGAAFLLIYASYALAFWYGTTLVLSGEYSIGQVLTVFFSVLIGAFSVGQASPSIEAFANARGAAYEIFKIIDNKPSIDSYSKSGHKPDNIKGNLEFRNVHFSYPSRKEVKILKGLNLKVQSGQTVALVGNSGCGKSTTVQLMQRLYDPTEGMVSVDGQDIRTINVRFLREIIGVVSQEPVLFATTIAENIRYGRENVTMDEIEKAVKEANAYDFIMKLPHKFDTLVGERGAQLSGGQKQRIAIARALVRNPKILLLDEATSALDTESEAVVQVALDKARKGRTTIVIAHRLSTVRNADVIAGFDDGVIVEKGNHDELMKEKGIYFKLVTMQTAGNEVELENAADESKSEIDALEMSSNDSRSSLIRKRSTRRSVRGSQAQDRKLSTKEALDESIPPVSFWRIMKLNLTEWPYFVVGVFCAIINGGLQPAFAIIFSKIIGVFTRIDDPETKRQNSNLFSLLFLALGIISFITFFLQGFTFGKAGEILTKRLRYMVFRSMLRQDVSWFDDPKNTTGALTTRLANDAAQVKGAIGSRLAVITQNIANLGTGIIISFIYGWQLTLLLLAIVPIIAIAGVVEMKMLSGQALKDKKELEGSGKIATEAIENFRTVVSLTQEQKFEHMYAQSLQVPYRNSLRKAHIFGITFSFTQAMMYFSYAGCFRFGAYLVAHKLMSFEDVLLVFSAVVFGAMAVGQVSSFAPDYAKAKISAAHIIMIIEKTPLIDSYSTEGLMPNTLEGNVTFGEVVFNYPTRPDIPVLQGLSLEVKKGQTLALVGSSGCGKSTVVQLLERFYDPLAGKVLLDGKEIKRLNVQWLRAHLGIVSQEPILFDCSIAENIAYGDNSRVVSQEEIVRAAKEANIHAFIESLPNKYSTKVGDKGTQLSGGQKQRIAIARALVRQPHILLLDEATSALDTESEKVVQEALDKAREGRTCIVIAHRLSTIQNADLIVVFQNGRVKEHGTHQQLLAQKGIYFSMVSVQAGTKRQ
smiles,measurement,setting,value
CN(C)CCN(C)CCc1ccc(Cl)c(Cl)c1,remaining activity,[1],102% (inactive)
same,outcome,[2],inactive
same,outcome,[3],inactive
same,outcome,[4],inactive
same,outcome,[5],inactive
same,outcome,[6],inactive
same,outcome,[7],inactive
same,outcome,[8],inactive
same,fold change,[9]; [22],0.927 (inactive)
same,fold change,[9]; [23],0.848
same,cell count,[9]; [24],8600
same,cell count,[9]; [25],9270
same,SSMD,[10],1.43
same,cell count,[10],7160
same,plate-normalised HSF1 focus index,[10],1.09 (inactive)
same,z-score,[11],-0.285 (inactive)
CN(C(=O)Cc1ccc(Cl)c(Cl)c1)[C@H](CN1CCCC1)c1ccccc1,remaining activity,[1],98.2% (inactive)
same,fold change,[9]; [22],0.987 (inactive)
same,fold change,[9]; [23],0.762
same,cell count,[9]; [24],7540
same,cell count,[9]; [25],7640
same,z-score,[11],-0.625 (inactive)
O=C(O)C1=CCCN(CCOC(c2ccc(C(F)(F)F)cc2)c2ccc(C(F)(F)F)cc2)C1,remaining activity,[1],122% (inactive)
same,outcome,[2],inactive
same,outcome,[12],inactive
same,outcome,[8],inactive
same,fold change,[9]; [22],0.921 (inactive)
same,fold change,[9]; [23],0.739
same,cell count,[9]; [24],8210
same,cell count,[9]; [25],8910
same,z-score,[11],5.47 (active)
O=c1ccc2[nH]cc(C3=CCNCC3)c2[nH]1,remaining activity,[1],123% (inactive)
same,fold change,[9]; stronger effect = lower value,0.986 (inactive)
same,fold change,[9]; [22],0.934 (inactive)
same,fold change,[9]; [23],2.8 and 0.965
same,cell count,[9]; [24],10100 and 7840
same,cell count,[9]; [25],10200 and 8390
same,outcome,[13],inactive
same,z-score,[11],0.725 (inactive) and 0.015 (inactive)
CCNC(=O)[C@H]1O[C@@H](n2cnc3c(N)ncnc32)[C@H](O)[C@@H]1O,remaining activity,[1],122% (inactive)
same,remaining activity,[14],120% (inactive)
same,fold change,[9]; [22],0.978 (inactive)
same,fold change,[9]; [23],0.831
same,cell count,[9]; [24],8940
same,cell count,[9]; [25],9140
same,z-score,[11],-0.23 (inactive)
O=C(O)Cc1cccnc1C(=O)O,remaining activity,[1],108% (inactive)
same,fold change,[9]; [22],0.98 (inactive)
same,fold change,[9]; [23],0.669
same,cell count,[9]; [24],8790
same,cell count,[9]; [25],8970
same,z-score,[11],0.32 (inactive)
CN1c2ccccc2C(NCCCCCCC(=O)O)c2ccc(Cl)cc2S1(=O)=O (configuration not stated),remaining activity,[1],117% (inactive)
same,fold change,[9]; stronger effect = lower value,0.955 (inactive) and 0.9 (inactive)
same,fold change,[9]; [23],0.36 and 0.634
same,cell count,[9]; [24],7100 and 7840
same,cell count,[9]; [25],7430 and 8710
same,z-score,[15]; [26],-0.117 (inactive)
same,z-score,[15]; [27],0.00377
same,z-score,[11],0.255 (inactive)
Cc1nc(N)sc1CCN,remaining activity,[1],88.4% (inactive)
same,fold change,[9]; [22],0.919 (inactive)
same,fold change,[9]; [23],1.01
same,cell count,[9]; [24],8020
same,cell count,[9]; [25],8730
same,z-score,[11],0.195 (inactive)
O=C1Nc2ccccc2C2(CCN(CCc3ccc(C(F)(F)F)cc3)CC2)O1,remaining activity,[1],102% (inactive)
same,fold change,[9]; [22],1.06 (inactive)
same,fold change,[9]; [23],0.675
same,cell count,[9]; [24],4790
same,cell count,[9]; [25],4500
same,z-score,[11],-0.66 (inactive)
NC(C(=O)O)c1cc(=O)[nH]o1 (configuration not stated),period change,[16],0.025 h (inactive)
same,inhibition,[17],-1% (inactive)
same,fluorescence ratio (interference),[18],0.9 (inactive)
same,remaining activity,[1],105% (inactive)
same,fold change,[9]; stronger effect = lower value,1.08 (inactive) and 0.946 (inactive)
same,fold change,[9]; [23],1.44 and 1.4
same,cell count,[9]; [24],10500 and 9700
same,cell count,[9]; [25],9770 and 10300
same,outcome,[13],inactive
same,z-score,[11],0.635 (inactive) and 0.185 (inactive)
C=CCN1CC[C@]23c4c5ccc(O)c4O[C@H]2/C(=N/NC(=O)c2ccccc2)CC[C@@]3(O)[C@H]1C5,period change,[16],0.215 h (inactive)
same,remaining activity,[1],115% (inactive)
same,remaining activity,[14],116% (inactive)
same,fold change,[9]; stronger effect = lower value,0.994 (inactive)
same,fold change,[9]; [23],0.667
same,cell count,[9]; [24],9120
same,cell count,[9]; [25],9170
same,z-score,[11],-0.33 (inactive)
Clc1ccc(C2=CCCC3CCC2N3)cn1 (configuration not stated),remaining activity,[1],101% (inactive)
same,fold change,[9]; [22],0.907 (inactive)
same,fold change,[9]; [23],0.911
same,cell count,[9]; [24],9190
same,cell count,[9]; [25],10100
same,z-score,[11],0.365 (inactive)
CC(C)[C@@]1(NC(=O)[C@@H]2C[C@@H]3c4cccc5[nH]cc(c45)C[C@H]3N(C)C2)O[C@@]2(O)[C@@H]3CCCN3C(=O)[C@H](Cc3ccccc3)N2C1=O,fluorescence slope change,[19],195% (active)
same,period change,[16],0.005 h (inactive)
same,survival,[20],11.8 (inactive)
same,parasite load remaining,[21],54.5% (inactive) and 64.8% (inactive) and 17.1% (inactive)
same,viability,[21],93% and 73.6% and 61.5%
same,remaining activity,[1],88.2% (inactive)
same,remaining activity,[14],120% (inactive)
same,fold change,[9]; stronger effect = lower value,0.784 (inactive) and 0.954 (inactive) and 0.887 (inactive)
same,fold change,[9]; [23],1.05 and 0.961 and 0.856
same,cell count,[9]; [24],6690 and 7710 and 8510
same,cell count,[9]; [25],8530 and 8070 and 9590
same,z-score,[15]; [26],-0.553 (inactive)
same,z-score,[15]; [27],0.653
same,z-score,[11],-0.045 (inactive) and 0.13 (inactive)
CCCCC1(C2CCCC2)Cc2cc(OCCCC(=O)O)c(Cl)c(Cl)c2C1=O (configuration not stated),remaining activity,[1],98.2% (inactive)
same,fold change,[9]; [22],0.969 (inactive)
same,fold change,[9]; [23],0.91
same,cell count,[9]; [24],7490
same,cell count,[9]; [25],7730
same,z-score,[11],3.13 (active)
CN1C2CCC1CC(OC(=O)c1cc(Cl)cc(Cl)c1)C2 (configuration not stated),period change,[16],-0.075 h (inactive)
same,inhibition,[17],-7% (inactive)
same,fluorescence ratio (interference),[18],0.9 (inactive)
same,remaining activity,[1],82.7% (inactive)
same,fold change,[9]; stronger effect = lower value,1.08 (inactive) and 0.937 (inactive)
same,fold change,[9]; [23],1.35 and 0.719
same,cell count,[9]; [24],8680 and 8550
same,cell count,[9]; [25],8070 and 9130
same,outcome,[13],inactive
same,z-score,[11],-0.22 (inactive) and 0.04 (inactive)
CC(C)(C)c1o[nH]c(=O)c1CC(N)C(=O)O (configuration not stated),period change,[16],-0.635 h (inactive)
same,inhibition,[17],-1% (inactive)
same,fluorescence ratio (interference),[18],1 (inactive)
same,remaining activity,[1],108% (inactive)
same,remaining activity,[14],110% (inactive)
same,fold change,[9]; stronger effect = lower value,1 (inactive) and 0.891 (inactive)
same,fold change,[9]; [23],1.8 and 0.776
same,cell count,[9]; [24],10700 and 8780
same,cell count,[9]; [25],10700 and 9850
same,outcome,[13],inactive
same,z-score,[11],-0.285 (inactive) and -0.155 (inactive)
